Broadly, the inhibition is the relative decrease from the control value, in per cent.

About 1,300 (0.68%) of roughly 190,000 compounds were called active. Rule as the data show it: active = inhibition above about 50%; inactive = the rest. This excerpt belongs to a sample that is enriched for actives.

This assay deals with Mannose-6-phosphate isomerase (Homo sapiens) (UniProt P34949). The assay can be described thus: MPI inhibition at elevated mannose 6-phosphate – biochemical, fluorescence intensity, high mannose 6-phosphate, primary screen (AID 1220). The following applies: recombinant PMI enzyme, coupled fluorescence intensity; at 20 µM; stronger effect = higher value.
Mannose-6-phosphate isomerase (Homo sapiens), sequence (P34949 whole entry, looked up): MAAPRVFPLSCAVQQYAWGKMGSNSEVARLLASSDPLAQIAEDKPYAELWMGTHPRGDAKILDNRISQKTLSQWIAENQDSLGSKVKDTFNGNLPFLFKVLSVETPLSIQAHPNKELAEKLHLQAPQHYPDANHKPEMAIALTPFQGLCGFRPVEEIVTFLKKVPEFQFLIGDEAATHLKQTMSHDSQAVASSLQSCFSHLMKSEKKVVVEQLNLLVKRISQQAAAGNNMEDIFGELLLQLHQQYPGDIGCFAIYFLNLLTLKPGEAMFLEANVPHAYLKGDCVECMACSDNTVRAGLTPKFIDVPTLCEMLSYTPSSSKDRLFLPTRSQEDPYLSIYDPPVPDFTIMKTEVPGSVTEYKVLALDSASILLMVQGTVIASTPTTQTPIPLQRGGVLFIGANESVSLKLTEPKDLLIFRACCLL
In the case of `O=C1Nc2ccccc2Oc2cc([N+](=O)[O-])cc(Oc3ccccc3)c21`, the inhibition is -3.2% (inactive).
Consider `CCOc1ccc(C(C)=O)cc1CSc1nnc(-c2cccs2)n1CC1CCCO1` (stereo not given), for which the inhibition is 10.7% (inactive).
The same measure for `CCN(CC)c1ccc(NC2=C(Cl)C(=O)c3ccccc3C2=O)cc1`: 56.9% (active).
On to `O=c1[nH]snc1N1CCOCC1`, for which the inhibition is -7.2% (inactive).
The result for `CC(C)CSc1n[nH]c(=S)s1` reads -41% (inactive).
As to `O=S(=O)(Nc1cc(Sc2cccc3cccnc23)c(O)c2ccccc12)c1ccccc1`, the inhibition was 63.7% (active).
The result for `Clc1ncn(C23CC4CC(CC(C4)C2)C3)n1` reads -0.3% (inactive); that for `CCOC(=O)Cc1csc(SCC(=O)NC2CCCCC2)n1`, -6% (inactive).
The same measure for `COC1CCCN(Cc2cn(C)nc2-c2ccc(Oc3ccccc3)cc2)C1` (stereo not given): 8.1% (inactive); for `CCCN=Cc1c(CCC)[nH]n(-c2nc3ccccc3s2)c1=O`: 4.7% (inactive); for `Fc1ccc2nc(C3CCN(Cc4nc(CC5CC5)no4)CC3)[nH]c2c1`: -5.1% (inactive).
In the case of `O=[N+]([O-])c1ccc(O)c2ncccc12`, the inhibition was 9% (inactive).
The result for `CCOC(=O)C1=C(c2ccccc2)OC(N)=C(C#N)C1c1cccnc1` (stereo not given) reads 11.6% (inactive).
Turning to `Cc1ccc(NC(=O)C(=O)NCCN2CCN(C(=S)Nc3ccccc3)CC2)cc1`, the inhibition is -0.2% (inactive).
The same measure for `CCCNC(=O)c1ccc2nc(-c3ccccc3)c(-c3ccccc3)nc2c1`: 11.1% (inactive); for `CCOC(=O)C1(CCc2ccccc2)CCN(Cc2ccc(OC)cc2)CC1`: 3.3% (inactive); for `CCOC(=O)c1c(C)c(C(=O)NCc2cccnc2)c(C)n1CC`: 108% (active).
As to `CCN(CC)C(=S)SSC(=S)N(CC)CC`, the inhibition was 0.3% (inactive).
The same measure for `Fc1ccc(COc2cccc(CNCc3ccncc3)c2)cc1`: -15.5% (inactive); for `Nc1nc(-c2ccco2)nc(N2CCCCC2)n1`: 2.4% (inactive); for `O=C(COC(=O)c1ccncc1)Nc1cc(Cl)ccc1Cl`: 93.2% (active).
For the compound `Nc1c(C(=O)NCC2CCCO2)c2nc3ccccc3nc2n1-c1ccccc1` (stereo not given), the inhibition is 60.3% (active).
The result for `COc1ccc(Cn2nnnc2C(c2ccc3ncccc3c2)N2CCN(C3CCCCC3)CC2)cc1` (stereo not given) reads -3.1% (inactive); that for `Cc1cc(NC(=O)CSc2nc(-c3ccccc3)nc3c2c(=O)n(C)c(=O)n3C)no1`, -6.7% (inactive).
The result for `Nc1ccccc1C(=O)N(Cc1ccccc1)Cc1ccccc1` reads -1.7% (inactive).

The values above are taken from PubChem BioAssay AID1220 (Sanford-Burnham Center for Chemical Genomics, 2008).
